# According to PMC7862700, “An all-to-all approach to the identification of sequence-specific readers for epigenetic DNA modifications on cytosine”:
# Key:
# Assay in all cases: DAPPL (digital affinity profiling via proximity ligation, sequencing); 10 mM Tris-HCl pH 7.5, 50 mM NaCl, 1 mM DTT, 4% glycerol, room temperature, 30 min; GST-TFs on glutathione beads, 16-mer random dsDNA library, 0.1% formaldehyde crosslink after washing; high values mean tight binding
# Details in all cases: protein: recombinant; tags: N-terminal GST; dsDNA, one strand shown
# [1] = target: T1, ELK1 (Homo sapiens, UniProt P19419 1-428)
# T1 sequence: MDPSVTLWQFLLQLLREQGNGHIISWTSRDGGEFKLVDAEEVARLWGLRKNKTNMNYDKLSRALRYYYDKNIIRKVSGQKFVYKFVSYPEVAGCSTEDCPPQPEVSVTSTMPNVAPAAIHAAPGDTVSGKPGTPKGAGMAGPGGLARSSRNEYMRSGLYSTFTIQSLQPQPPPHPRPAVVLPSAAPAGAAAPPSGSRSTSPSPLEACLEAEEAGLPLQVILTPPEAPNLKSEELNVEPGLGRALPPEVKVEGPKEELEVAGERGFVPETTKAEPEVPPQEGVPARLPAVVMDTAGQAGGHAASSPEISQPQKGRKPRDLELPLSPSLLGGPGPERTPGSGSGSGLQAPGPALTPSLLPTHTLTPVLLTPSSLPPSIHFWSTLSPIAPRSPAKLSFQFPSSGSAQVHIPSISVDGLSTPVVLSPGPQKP
# Method in brief: (§1)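 Pools were built from human transcription factors expressed in yeast as GST fusions, captured on glutathione beads and DNA-barcoded, along with a tag-only sample. Incubation with 200 nmole of a 16-mer random double-stranded DNA library lasted 30 min at room temperature in Tris/NaCl/DTT/glycerol buffer, and was followed by washing, 0.1% formaldehyde crosslinking, proximity ligation, PCR amplification and Illumina NextSeq500 sequencing. Binding signal is the quotient of each hexamer's read frequency for a factor and its frequency for the tag-only sample.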
# [2] = target: T2, GABPA (Homo sapiens, UniProt Q06546 1-454)
# T2 sequence: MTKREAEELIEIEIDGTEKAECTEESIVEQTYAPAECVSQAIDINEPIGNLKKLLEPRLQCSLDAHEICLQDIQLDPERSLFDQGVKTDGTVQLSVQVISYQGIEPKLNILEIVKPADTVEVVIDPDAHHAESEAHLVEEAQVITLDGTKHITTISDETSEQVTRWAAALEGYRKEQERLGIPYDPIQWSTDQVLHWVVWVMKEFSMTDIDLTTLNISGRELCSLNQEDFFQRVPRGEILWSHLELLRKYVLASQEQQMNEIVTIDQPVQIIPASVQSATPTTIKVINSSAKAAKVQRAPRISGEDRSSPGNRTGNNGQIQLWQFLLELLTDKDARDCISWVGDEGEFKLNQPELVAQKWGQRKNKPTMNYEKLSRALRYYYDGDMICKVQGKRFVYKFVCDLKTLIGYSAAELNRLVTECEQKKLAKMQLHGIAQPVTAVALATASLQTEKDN
# Method in brief: as §1
# [3] = target: T3, ERG (Homo sapiens, UniProt P11308 1-479)
# T3 sequence: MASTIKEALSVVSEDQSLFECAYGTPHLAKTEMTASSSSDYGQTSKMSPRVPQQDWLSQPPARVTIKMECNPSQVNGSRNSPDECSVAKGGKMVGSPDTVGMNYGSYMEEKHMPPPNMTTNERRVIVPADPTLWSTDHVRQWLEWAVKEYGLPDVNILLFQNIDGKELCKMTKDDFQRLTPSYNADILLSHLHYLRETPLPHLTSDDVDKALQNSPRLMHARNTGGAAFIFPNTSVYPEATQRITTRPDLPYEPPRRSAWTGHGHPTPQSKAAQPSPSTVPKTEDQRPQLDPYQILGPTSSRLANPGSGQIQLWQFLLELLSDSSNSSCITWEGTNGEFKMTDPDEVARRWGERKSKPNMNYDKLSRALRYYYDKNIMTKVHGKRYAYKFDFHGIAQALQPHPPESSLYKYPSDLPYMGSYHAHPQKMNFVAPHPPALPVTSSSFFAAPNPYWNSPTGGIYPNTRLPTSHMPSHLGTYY
# Method in brief: as §1
# [4] = target: ELF1 (Homo sapiens, UniProt P32519 1-619)
# Method in brief: as §1
# [5] = target: T4, EHF (Homo sapiens, UniProt Q9NZC4 1-300)
# T4 sequence: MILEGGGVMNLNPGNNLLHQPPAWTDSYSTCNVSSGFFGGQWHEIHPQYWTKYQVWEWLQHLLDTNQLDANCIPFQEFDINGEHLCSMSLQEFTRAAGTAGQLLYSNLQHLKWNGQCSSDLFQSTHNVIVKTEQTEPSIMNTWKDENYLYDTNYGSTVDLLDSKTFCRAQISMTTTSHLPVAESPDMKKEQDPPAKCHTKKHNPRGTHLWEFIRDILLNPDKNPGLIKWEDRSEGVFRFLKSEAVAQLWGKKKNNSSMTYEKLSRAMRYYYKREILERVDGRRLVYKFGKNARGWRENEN
# Method in brief: as §1
# [6] = target: SPI1 (Homo sapiens, UniProt P17947 1-270)
# Method in brief: as §1
# [7] = target: SPIB (Homo sapiens, UniProt Q01892 1-262)
# Method in brief: as §1
# [8] = target: T5, FEV (Homo sapiens, UniProt Q99581 1-238)
# T5 sequence: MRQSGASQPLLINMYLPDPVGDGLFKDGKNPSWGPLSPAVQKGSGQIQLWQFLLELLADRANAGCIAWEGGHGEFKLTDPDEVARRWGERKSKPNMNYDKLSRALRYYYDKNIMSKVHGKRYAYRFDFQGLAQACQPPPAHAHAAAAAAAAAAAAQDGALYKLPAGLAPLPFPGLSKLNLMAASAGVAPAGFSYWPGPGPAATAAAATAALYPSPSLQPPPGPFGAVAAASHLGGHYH
# Method in brief: as §1
# [9] = target: ETV5 (Homo sapiens, UniProt P41161 1-510)
# Method in brief: as §1
# [10] = target: ELF4 (Homo sapiens, UniProt Q99607 1-663)
# Method in brief: as §1
# [11] = target: T6, ELK4 (Homo sapiens, UniProt P28324-2 1-405)
# T6 sequence: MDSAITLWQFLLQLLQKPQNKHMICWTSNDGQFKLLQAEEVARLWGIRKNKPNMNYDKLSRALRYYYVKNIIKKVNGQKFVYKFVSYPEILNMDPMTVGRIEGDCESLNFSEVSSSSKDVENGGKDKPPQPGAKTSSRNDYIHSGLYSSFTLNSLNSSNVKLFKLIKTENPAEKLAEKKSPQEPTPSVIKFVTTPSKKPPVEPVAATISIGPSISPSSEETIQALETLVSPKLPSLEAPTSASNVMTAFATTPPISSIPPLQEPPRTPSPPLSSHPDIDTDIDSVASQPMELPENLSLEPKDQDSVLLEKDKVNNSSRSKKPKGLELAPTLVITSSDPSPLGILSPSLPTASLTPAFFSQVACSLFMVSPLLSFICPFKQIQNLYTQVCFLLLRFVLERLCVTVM
# Method in brief: as §1
# [12] = target: T7, ELF3 (Homo sapiens, UniProt P78545 1-371)
# T7 sequence: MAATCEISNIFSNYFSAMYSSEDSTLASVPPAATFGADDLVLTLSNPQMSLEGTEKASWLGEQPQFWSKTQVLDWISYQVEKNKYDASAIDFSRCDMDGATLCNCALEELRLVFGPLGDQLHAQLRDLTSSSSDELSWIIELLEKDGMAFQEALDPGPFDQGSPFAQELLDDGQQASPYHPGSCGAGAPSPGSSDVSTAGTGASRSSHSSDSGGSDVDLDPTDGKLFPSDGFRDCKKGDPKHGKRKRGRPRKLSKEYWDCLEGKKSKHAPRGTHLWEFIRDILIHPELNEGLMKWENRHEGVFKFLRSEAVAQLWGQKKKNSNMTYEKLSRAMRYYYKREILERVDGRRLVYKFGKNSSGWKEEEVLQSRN
# Method in brief: as §1
# [13] = target: ETV1 (Homo sapiens, UniProt P50549 1-477)
# Method in brief: as §1
# [14] = target: T8, ERF (Homo sapiens, UniProt P50548 1-548)
# T8 sequence: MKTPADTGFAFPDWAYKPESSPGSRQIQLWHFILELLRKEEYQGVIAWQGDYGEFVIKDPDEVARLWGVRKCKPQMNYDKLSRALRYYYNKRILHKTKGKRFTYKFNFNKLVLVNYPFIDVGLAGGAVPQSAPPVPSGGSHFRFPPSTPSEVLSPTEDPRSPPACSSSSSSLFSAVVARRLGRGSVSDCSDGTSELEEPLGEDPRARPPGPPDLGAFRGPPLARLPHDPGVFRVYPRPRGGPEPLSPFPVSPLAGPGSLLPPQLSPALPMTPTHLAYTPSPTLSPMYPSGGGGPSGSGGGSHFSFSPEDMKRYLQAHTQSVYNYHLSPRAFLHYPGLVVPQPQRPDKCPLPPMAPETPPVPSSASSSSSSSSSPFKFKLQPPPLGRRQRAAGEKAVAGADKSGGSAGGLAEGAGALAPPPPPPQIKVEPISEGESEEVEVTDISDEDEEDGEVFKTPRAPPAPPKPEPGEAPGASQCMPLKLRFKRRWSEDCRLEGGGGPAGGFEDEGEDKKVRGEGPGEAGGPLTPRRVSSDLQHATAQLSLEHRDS
# Method in brief: as §1
# [15] = target: T9, ETV3L (Homo sapiens, UniProt Q6ZN32 1-361)
# T9 sequence: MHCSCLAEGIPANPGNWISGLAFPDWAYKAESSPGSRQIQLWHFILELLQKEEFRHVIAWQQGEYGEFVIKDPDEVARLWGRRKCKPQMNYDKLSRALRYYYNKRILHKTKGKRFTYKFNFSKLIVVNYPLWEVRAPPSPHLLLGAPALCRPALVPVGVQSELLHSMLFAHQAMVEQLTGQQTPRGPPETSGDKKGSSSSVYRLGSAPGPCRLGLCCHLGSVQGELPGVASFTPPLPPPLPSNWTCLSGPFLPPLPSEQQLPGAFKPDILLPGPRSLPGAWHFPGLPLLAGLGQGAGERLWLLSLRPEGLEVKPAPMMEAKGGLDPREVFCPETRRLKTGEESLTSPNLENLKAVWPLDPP
# Method in brief: as §1
# [16] = target: T10, ETS2 (Homo sapiens, UniProt P15036 1-469)
# T10 sequence: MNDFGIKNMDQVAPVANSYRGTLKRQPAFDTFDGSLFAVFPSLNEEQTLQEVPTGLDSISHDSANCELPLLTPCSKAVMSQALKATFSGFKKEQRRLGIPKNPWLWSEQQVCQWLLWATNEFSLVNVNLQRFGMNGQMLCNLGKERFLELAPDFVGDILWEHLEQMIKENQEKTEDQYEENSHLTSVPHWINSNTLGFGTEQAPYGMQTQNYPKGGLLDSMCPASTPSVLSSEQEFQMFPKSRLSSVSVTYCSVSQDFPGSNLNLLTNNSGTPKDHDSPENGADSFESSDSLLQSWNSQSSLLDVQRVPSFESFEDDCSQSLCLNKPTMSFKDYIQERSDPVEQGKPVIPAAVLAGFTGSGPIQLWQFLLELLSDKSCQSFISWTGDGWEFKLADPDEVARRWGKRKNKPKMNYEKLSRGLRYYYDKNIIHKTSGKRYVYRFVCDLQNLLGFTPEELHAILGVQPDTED
# Method in brief: as §1
# [17] = target: T11, SPDEF (Homo sapiens, UniProt O95238 1-335)
# T11 sequence: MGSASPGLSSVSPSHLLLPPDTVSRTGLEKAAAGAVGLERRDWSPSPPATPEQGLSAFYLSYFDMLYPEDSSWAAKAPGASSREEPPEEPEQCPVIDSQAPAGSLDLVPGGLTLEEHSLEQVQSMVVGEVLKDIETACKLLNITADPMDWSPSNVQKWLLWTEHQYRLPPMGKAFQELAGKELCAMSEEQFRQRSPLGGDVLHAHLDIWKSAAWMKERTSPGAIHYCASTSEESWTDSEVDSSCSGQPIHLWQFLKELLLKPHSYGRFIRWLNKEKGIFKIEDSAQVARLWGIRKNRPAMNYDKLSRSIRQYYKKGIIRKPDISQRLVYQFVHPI
# Method in brief: as §1
# [18] = target: T12, ETV3 (Homo sapiens, UniProt P41162-2 1-143)
# T12 sequence: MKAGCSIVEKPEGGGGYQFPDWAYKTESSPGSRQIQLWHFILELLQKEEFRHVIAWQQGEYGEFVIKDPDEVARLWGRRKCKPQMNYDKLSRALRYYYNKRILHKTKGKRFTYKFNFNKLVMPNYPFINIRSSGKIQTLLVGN
# Method in brief: as §1
# [19] = target: ETV6 (Homo sapiens, UniProt P41212 1-452)
# Method in brief: as §1
# Chain of ELF4 (Q99607 whole entry): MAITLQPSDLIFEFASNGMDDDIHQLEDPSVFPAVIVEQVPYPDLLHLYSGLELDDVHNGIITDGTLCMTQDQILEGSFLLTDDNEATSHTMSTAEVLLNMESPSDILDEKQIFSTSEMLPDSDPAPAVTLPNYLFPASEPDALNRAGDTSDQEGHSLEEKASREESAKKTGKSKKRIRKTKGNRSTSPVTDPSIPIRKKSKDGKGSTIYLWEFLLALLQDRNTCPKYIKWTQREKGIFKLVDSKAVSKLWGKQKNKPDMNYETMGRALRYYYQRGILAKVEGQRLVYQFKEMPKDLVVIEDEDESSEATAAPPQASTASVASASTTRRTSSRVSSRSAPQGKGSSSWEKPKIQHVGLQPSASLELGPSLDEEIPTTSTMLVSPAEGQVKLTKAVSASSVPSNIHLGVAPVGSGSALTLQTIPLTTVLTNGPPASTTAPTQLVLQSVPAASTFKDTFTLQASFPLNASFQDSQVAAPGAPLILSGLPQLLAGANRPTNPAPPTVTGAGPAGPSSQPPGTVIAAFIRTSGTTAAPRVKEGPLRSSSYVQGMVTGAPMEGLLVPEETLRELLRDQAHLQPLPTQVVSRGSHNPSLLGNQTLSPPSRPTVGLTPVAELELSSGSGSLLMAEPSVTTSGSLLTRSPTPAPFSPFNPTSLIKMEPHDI
# Chain of SPIB (Q01892 whole entry): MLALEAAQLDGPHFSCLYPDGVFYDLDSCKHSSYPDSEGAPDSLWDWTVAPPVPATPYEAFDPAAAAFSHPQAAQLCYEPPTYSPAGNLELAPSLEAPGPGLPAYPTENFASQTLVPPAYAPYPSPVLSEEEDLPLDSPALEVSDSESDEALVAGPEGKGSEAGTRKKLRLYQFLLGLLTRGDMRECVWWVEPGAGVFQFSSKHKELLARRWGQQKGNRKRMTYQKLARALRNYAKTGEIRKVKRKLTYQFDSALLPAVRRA
# Chain of ETV5 (P41161 whole entry): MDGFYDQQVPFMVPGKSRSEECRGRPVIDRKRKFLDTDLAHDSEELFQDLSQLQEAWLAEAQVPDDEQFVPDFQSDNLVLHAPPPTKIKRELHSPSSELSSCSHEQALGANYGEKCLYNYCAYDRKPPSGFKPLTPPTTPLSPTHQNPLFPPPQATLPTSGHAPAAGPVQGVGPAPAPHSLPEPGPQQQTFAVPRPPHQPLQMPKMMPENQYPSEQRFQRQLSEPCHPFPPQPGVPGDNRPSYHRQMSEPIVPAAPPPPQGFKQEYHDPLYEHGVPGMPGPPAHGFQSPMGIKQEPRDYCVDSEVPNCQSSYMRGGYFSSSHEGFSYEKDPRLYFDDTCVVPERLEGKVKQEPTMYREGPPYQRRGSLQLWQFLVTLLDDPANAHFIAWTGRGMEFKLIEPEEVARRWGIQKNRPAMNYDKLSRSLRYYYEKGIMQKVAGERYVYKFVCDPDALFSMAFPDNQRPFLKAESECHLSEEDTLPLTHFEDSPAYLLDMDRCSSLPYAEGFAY
# Chain of ELF1 (P32519 whole entry): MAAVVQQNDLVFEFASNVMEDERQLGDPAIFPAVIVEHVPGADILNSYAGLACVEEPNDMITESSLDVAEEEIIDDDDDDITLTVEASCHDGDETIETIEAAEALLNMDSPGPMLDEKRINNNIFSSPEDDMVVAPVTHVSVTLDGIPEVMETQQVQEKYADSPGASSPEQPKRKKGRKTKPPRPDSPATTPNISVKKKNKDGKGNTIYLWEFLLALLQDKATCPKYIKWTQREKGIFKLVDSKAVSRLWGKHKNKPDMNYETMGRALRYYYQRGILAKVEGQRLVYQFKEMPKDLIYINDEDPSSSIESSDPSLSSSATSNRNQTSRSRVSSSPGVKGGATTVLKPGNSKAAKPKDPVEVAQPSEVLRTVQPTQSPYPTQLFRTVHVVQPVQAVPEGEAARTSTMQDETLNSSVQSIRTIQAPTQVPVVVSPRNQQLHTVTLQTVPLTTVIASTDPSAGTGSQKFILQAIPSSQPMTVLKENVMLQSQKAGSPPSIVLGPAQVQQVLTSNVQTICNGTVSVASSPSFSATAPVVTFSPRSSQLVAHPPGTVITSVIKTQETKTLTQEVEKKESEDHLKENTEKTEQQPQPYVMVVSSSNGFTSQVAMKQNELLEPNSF
# Chain of ETV6 (P41212 whole entry): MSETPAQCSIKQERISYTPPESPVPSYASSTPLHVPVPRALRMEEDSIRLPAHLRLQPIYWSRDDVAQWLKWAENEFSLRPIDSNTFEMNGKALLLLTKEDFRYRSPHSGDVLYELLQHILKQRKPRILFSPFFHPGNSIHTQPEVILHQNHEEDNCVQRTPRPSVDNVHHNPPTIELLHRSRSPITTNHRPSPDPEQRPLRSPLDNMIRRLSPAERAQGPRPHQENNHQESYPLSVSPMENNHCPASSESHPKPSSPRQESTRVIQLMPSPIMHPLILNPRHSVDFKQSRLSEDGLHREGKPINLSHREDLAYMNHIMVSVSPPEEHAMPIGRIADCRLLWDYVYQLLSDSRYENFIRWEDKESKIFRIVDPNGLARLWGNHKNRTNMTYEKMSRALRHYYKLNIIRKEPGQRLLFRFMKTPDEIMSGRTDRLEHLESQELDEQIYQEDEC
# Chain of ETV1 (P50549 whole entry): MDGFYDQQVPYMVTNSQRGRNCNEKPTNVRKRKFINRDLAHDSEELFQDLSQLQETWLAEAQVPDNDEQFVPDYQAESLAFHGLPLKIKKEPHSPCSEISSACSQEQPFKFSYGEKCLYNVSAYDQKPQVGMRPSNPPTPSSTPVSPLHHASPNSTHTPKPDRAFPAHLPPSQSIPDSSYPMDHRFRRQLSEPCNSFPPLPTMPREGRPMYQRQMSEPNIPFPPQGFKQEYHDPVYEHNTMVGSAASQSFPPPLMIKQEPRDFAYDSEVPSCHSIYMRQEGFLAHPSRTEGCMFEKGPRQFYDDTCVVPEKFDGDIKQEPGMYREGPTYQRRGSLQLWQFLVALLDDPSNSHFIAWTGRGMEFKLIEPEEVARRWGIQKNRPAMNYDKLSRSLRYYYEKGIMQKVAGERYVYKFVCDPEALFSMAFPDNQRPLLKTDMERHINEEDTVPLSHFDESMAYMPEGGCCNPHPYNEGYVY
sequence,measurement,setting,value
CACCGG,binding signal,[1],"1.16 fold enrichment (6-mer frequency, TF over GST control)"
same,binding signal,[2],"1.04 fold enrichment (6-mer frequency, TF over GST control)"
same,binding signal,[3],"1.27 fold enrichment (6-mer frequency, TF over GST control)"
same,binding signal,[4],"1.09 fold enrichment (6-mer frequency, TF over GST control)"
same,binding signal,[5],"1.13 fold enrichment (6-mer frequency, TF over GST control)"
same,binding signal,[6],"1.08 fold enrichment (6-mer frequency, TF over GST control)"
same,binding signal,[7],"1.16 fold enrichment (6-mer frequency, TF over GST control)"
same,binding signal,[8],"1.75 fold enrichment (6-mer frequency, TF over GST control)"
same,binding signal,[9],"1.21 fold enrichment (6-mer frequency, TF over GST control)"
same,binding signal,[10],"1.16 fold enrichment (6-mer frequency, TF over GST control)"
same,binding signal,[11],"1.05 fold enrichment (6-mer frequency, TF over GST control)"
same,binding signal,[12],"1.17 fold enrichment (6-mer frequency, TF over GST control)"
same,binding signal,[13],"1.21 fold enrichment (6-mer frequency, TF over GST control)"
same,binding signal,[14],"1.08 fold enrichment (6-mer frequency, TF over GST control)"
same,binding signal,[15],"1.14 fold enrichment (6-mer frequency, TF over GST control)"
same,binding signal,[16],"1.17 fold enrichment (6-mer frequency, TF over GST control)"
same,binding signal,[17],"1.08 fold enrichment (6-mer frequency, TF over GST control)"
same,binding signal,[18],"1.14 fold enrichment (6-mer frequency, TF over GST control)"
same,binding signal,[19],"1.09 fold enrichment (6-mer frequency, TF over GST control)"
